This note sets out measurements from PubChem BioAssay (NCATS).

Assay [1] can be described thus: Cell Viability - HUV-EC-C (AID 542).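 Also: cells exposed to compound for 40 hours; nearly all actives have a fitted effect of over 35% in size.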 Also: potency is read from the fitted curve at half-maximal effect. Put shortly: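 Concentration-dependent ATP loss in HUV-EC-C cells is the measure. Exposure lasts 40 hr at 37 °C; luminescence follows CellTiter-Glo addition, and Hill fits give AC50.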
Assay [2] can be described thus: Cell Viability - Mesenchymal (AID 546).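 Also: cells exposed to compound for 40 hours before reading; 0% = DMSO only and -100% = 100 µM tamoxifen.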 The method in brief: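 Human renal mesenchymal cells (glomerulus-derived), 1000 cells/well, 5 hr 37 °C pre-incubation; compound 40 hr, 37 °C; CellTiter-Glo, 20 min RT; luminescence; AC50 via Hill equation.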
Assay [3] is described as follows: Cellular Toxicity (caspase-3) HepG2 (AID 654).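 Also: cells exposed to compound for 16 hours before reading; 0% = DMSO alone and 100% = caspase signal from 100 µM tamoxifen.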 Put shortly: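 Concentration-response AC50 values reflect caspase-3/7 induction in HepG2 cells after 16 hours of compound exposure, quantified by luminescence from liberated aminoluciferin and referenced to 100 uM tamoxifen as full stimulation.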
Assay [4] in a line: Cellular Toxicity (caspase-3) HUV-EC-C (AID 656).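 Also: 0% = DMSO basal and 100% = 100 µM tamoxifen.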 The method in brief:
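HUV-EC-C cells (1000/well) in complete medium, compound-treated 16 h at 37 °C; caspase-3/7 activity read by Caspase-Glo 3/7 luminescence. Normalized to DMSO (basal) and 100 uM tamoxifen (100%); AC50 from Hill-equation concentration-response fits.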

Assay [5] can be described thus: Cellular Toxicity (caspase-3) BJ (AID 658).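 Also: 0% = DMSO basal and 100% = 10 µM staurosporine.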 Put shortly: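 qHTS, BJ fibroblasts, 1000 cells/well; 5 hr preincubation, 16 hr compound, 37 °C; Caspase-Glo 3/7 reagent, 1 hr RT; luminescence. DMSO = 0%, 10 uM staurosporine = 100%. Hill-equation AC50.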
The nature of assay [6]: Cellular Toxicity (caspase-3) MRC-5 (AID 659).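 Also: 0% = DMSO basal and 100% = 10 µM staurosporine.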 The method in brief: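 MRC-5 fibroblasts, 1500/well; 16 h cpd, 37 °C; Caspase-Glo 3/7, 1 h RT; lumi read. Norm: DMSO = 0%, 10 uM staurosporine = 100%. Hill-fit AC50 from qHTS conc-response.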
The nature of assay [7]: Confirmation and Secondary Assay for Modulators of Hemoglobin Beta Chain Splicing at IVS2 705 locus (AID 930).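 Also: HeLa cells stably expressing the EGFP-705 splicing reporter; GFP fluorescence per well restored by corrected splicing of the IVS2-705 intron in EGFP; series mostly up to about 46 µM; % of control where 0% means no effect.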 The method in brief: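 Secondary splice-site specificity test uses HeLa expressing CMV-driven EGFP interrupted by IVS2-705; cells were treated 2 days at 37C with 500 nM antisense PNA as positive control.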
The nature of assay [8]: qHTS Assay for Identification of Small Molecule Inducers of Hypoxia Response (AID 2120; active = well fitted curve in the direction sought with a large enough effect in the signal ratio, with a control signal flat, not every such curve was filed as active; the % refers to the signal ratio; also: 0% is about no effect). The method in brief:
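HRE-bla ME-180, 2500 cells/well, 0.5% dialyzed FBS medium; cpd titration, 17 h 37 degrees C; CCF4 2.5 h RT; Ex 405, Em 460/530 ratio -> %Activity, AC50.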
Background: In qHTS, concentration-response curves come from the screen itself.

The nature of assay [9]: qHTS assay for small molecule antagonists of retinoid X receptor alpha signaling (AID 588546).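 Also: cells stimulated with 9-cis-retinoic acid as agonist; % is scaled to controls: 0 for no effect and ±100 for the full control effect.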 The settings on record: HEK293T RXRa-UAS-bla, beta-lactamase ratio, antagonist mode; measured here: W530 green channel, cytotoxicity proxy. The method in brief: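 Beta-lactamase reporter inhibition, read as CCF4 fluorescence ratio (ex 405, em 460/530 nm) after 2 h at RT. HEK293T UAS-bla cells, 2500/well, were stimulated with 9-cis-RA at 500 or 100 nM final alongside test compound for 18 h at 37 C.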

In assay [10] the target is Thyroid hormone receptor beta (Homo sapiens) (UniProt P10828). Description: qHTS assay for small molecule antagonists of thyroid hormone receptor beta signaling (AID 588547; active = well fitted inhibition curve with a large enough effect in the signal ratio, with a control signal flat, not every such curve was filed as active; the % refers to the signal ratio;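 also: cells stimulated with 0.4 nM T3 agonist during compound exposure; series mostly up to about 77 µM; % is scaled to controls: 0 for no effect and ±100 for the full control effect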). To be noted: TR-UAS-bla HEK293, beta-lactamase ratio, antagonist mode, 18 h. The method in brief:
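TR-UAS-bla GripTite HEK293 cells in 2% charcoal/dextran FBS medium; compounds 0.59 nM to 92 uM with T3 at 0.4nM final, 18 h at 37 C. Beta-lactamase read by CCF4 fluorescence (460/530 nm); Hill fits gave IC50 and efficacy.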

The nature of assay [11]: qHTS assay for small molecule agonists of the antioxidant response element (ARE) signaling pathway (AID 651741; active = well fitted activation curve with a large enough effect in the signal ratio; the % refers to the signal ratio; also: potency is read from the fitted curve at half-maximal effect; as to activation: % of control where 0% means no effect). Put shortly:
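HepG2 ARE-bla reporter cells, 2,000/well; 5 h settle at 37 C/5% CO2; compound pin transfer (23 nL, DMSO); 16 h at 37 C; LiveBLAzer B/G FRET substrate, 2 h RT; fluorescence intensity read.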

The nature of assay [12]: qHTS assay for small molecule activators of the nuclear factor-kappa B (NF-kB) signaling pathway (AID 651749; active = well fitted activation curve with a large enough effect in the signal ratio; the % refers to the signal ratio; also: series mostly up to about 77 µM; % of control where 0% means no effect). The settings on record: NF-kB-bla ME-180 cells, beta-lactamase FRET ratio, 16 h; activation: stronger effect = higher value. The method in brief:
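NF-kB-bla ME-180 cells, 2,000/well; 23 nL compound or DMSO pinned; 16 hr, 37C/5% CO2; beta-lactamase FRET read-out.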

Assay [13] addresses Tumor necrosis factor (Homo sapiens) (UniProt P01375). The experiment in a line: qHTS assay to identify small molecules that stimulate Tumor Necrosis Factor-alpha (TNF-alpha) secretion (AID 651757; active = well fitted curve in the direction sought with a large enough effect in the signal ratio; the % refers to the signal ratio; also: 0% is about no effect). Put shortly: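 Using 3000 THP-1 cells per well, compounds and controls were applied for 17 hrs at 37 C. Detection followed with two labeled anti-TNF-alpha antibodies (cryptate donor, XL665 acceptor) for 3 hr at room temperature, measured by TR-FRET.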

A short description of assay [14]: qHTS assay for cell viability of HEK293 cells (AID 743288). Also: % is scaled to controls: 0 for no effect and ±100 for the full control effect; nearly all actives have a fitted effect of over 50% in size. To be noted: ATP luminescence (CellTiter-Glo), 18 h; max response: stronger effect = lower value. The method in brief:
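Steps: plate 2,000 parental HEK293 cells per well; incubate ≥5 h, 37 C; add compounds in DMSO; incubate 18 h, 37 C; add CellTiter-Glo; wait 30 min at room temperature; read luminescence.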

Assay [15] has as its target Guanine nucleotide-binding protein G(i) subunit alpha-1 (Homo sapiens) (UniProt P63096). Description: qHTS Assay for Inhibitors of RGS12 GoLoco Motif Activity (Green Fluorophore) (AID 879).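 Also: 0% = labeled peptide with Gαi1 and full inhibition = labeled peptide alone without protein; negative values mean loss of peptide binding seen as reduced polarization.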 Put shortly: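 A drop in FITC polarization marked displacement of the FITC-tagged RGS12 GoLoco peptide (10 nM) from Gαi1 (50 nM). Compounds were incubated 10 min at room temperature in Tris pH 7.5 buffer containing 150 mM NaCl, 0.1 mM GDP and 0.05% NP40; unlabeled peptide titration served as control.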

Assay [16] deals with Pyruvate kinase (Leishmania mexicana) (UniProt Q27686). Description: qHTS Validation Assay for Inhibitors of Leishmania Mexicana Pyruvate Kinase (AID 945).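 Also: 0% = DMSO only neutral control wells.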 The method in brief:
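Read-out: luminescence from PKLight stop/detection reagent, data normalized to DMSO. Reaction: 0.2 nM E451W LmPYK, 0.5 mM PEP, 0.1 mM ADP, pH 7.2, 1 h room temperature.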

Assay [17] concerns the target Pyruvate kinase PKM (Homo sapiens) (UniProt P14618). Description: qHTS Assay for Activators of Human Muscle Pyruvate Kinase (AID 954; active = well fitted curve in the direction sought with a large enough effect, not every such curve was filed as active;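 also: 0% = uninhibited enzyme and -100% = no enzyme or full thiadiazolimine inhibition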). The method in brief: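 Compound pinned into substrate mix (0.5 mM PEP, 0.1 mM ADP), then 0.1 nM PKM2 added; 1 h, RT. Stop/detection luciferase reagent added, luminescence read. Normalized to no-inhibition and no-enzyme or reference-inhibitor controls.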

For assay [18], the target named is Alpha-galactosidase A (Homo sapiens) (UniProt P06280). The experiment in a line: Counterscreen for Glucocerebrosidase Inhibitors: qHTS Assay for Human alpha-Galactosidase at pH 4.5 (AID 992). Also: 0% is about no effect. Put shortly:
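Steps: enzyme (2 nM final), then compound across 0.7 nM to 77 uM, then 80 uM fluorogenic galactopyranoside substrate; incubate 20 min at room temperature; quench at pH 10; measure fluorescence at 365/440 nm.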

Assay [19] addresses alpha-glucosidase (Oryza sativa, rice) (UniProt Q653V4). Description: Counterscreen for Glucocerebrosidase Inhibitors: qHTS Assay for Rice alpha-Glucosidase at pH 5.0 (AID 997).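 Also: 0% = full activity with enzyme and -100% = basal without enzyme.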 Put shortly:
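Endpoint fluorogenic assay at pH 5.0: compounds (0.7 nM to 77 uM) titrated against 4 nM rice enzyme and 400 uM 4-MU-alpha-glucoside for 20 min at room temperature; NaOH/glycine stop, read ex 365/em 440 nm, Hill-fitted AC50.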
In general terms: Counterscreens check selectivity or assay interference.

A short description of assay [20]: Confirmation and Secondary Assay for Modulators of Hemoglobin Beta Chain Splicing at IVS2 654 locus (AID 910).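 Also: HeLa cells stably carrying EGFP split by mutant beta-globin IVS2-654 intron; % of control where 0% means no effect.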 The method in brief:
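HeLa cells stably expressing EGFP interrupted by β-globin IVS2-654 intron, seeded overnight in Opti-MEM/2% FCS, then treated 2 days at 37 °C. Restored splicing read as total peak GFP intensity per well by laser scanning cytometry (488 nm excitation, 500–520 nm emission); 500 nM antisense PNA as control.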

Molecules are shown by their SMILES. “And” between values parts separate entries of the source, which are not always exact repeats. Identical values can stand only once. Records with an inconclusive call do not appear. The source made the active and inactive calls. Unless noted, calls follow the shape of the dose curve; as a rule, active = well fitted curve in the direction sought with a large enough effect; inconclusive = small, poorly fitted or top-dose-only effect, or another doubt; inactive = no such curve, though single readings can be large; an effect the other way counts as inactive or inconclusive.

Sequence of Guanine nucleotide-binding protein G(i) subunit alpha-1 (Homo sapiens) (P63096 whole entry, looked up): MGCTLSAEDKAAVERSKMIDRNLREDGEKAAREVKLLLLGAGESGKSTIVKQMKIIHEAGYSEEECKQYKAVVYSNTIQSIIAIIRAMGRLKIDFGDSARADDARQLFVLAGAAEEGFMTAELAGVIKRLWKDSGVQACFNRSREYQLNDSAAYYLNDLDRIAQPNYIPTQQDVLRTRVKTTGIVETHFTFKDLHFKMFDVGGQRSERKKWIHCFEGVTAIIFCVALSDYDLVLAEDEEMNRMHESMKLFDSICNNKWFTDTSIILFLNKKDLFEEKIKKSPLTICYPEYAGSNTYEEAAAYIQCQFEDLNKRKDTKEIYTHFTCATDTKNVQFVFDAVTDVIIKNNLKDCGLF
Sequence of Pyruvate kinase PKM (Homo sapiens) (P14618 whole entry, looked up): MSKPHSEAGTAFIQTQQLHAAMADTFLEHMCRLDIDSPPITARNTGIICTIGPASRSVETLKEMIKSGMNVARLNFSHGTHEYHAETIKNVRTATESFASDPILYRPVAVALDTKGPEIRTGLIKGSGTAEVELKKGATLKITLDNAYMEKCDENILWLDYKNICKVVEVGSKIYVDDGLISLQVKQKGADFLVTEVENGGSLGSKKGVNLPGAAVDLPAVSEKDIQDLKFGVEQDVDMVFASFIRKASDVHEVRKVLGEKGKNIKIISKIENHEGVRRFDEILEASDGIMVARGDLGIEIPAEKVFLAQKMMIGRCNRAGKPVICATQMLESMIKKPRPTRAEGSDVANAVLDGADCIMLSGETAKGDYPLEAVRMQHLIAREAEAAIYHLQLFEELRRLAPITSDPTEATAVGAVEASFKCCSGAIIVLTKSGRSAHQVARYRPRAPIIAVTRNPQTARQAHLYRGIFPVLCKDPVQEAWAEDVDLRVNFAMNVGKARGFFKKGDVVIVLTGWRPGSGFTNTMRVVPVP
Sequence of Tumor necrosis factor (Homo sapiens) (P01375 whole entry, looked up): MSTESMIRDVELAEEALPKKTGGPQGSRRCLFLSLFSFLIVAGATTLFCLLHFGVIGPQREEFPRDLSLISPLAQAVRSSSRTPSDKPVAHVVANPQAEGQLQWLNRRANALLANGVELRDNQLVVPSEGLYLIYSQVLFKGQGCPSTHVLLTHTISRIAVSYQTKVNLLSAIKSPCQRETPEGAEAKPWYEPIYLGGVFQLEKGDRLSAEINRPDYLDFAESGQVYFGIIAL
Sequence of Pyruvate kinase (Leishmania mexicana) (Q27686 2-499 E452W): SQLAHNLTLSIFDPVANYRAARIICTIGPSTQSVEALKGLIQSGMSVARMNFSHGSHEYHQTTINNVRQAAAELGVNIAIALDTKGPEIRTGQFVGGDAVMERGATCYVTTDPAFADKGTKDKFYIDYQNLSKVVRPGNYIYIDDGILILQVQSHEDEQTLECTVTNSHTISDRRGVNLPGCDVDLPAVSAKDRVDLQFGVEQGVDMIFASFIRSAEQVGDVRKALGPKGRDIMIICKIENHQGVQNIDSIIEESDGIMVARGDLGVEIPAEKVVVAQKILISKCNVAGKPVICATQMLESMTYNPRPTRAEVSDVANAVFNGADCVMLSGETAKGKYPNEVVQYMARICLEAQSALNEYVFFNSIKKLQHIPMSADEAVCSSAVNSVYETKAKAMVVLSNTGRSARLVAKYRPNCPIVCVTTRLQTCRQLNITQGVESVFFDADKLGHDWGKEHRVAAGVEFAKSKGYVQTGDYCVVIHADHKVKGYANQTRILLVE
Sequence of Thyroid hormone receptor beta (Homo sapiens) (P10828 whole entry, looked up): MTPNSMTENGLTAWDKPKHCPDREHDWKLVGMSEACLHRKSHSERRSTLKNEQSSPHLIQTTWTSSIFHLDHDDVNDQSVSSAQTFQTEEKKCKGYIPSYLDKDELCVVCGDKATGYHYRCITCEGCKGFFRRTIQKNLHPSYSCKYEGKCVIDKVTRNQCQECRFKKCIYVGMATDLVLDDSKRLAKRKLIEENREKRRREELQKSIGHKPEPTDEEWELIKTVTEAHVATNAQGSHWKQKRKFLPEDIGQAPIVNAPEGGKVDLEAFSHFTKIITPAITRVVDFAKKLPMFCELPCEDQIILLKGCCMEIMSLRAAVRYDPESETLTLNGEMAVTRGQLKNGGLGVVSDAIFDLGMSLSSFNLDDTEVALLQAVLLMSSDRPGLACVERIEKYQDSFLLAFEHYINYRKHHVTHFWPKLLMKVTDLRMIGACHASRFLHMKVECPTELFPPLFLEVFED
Sequence of Alpha-galactosidase A (Homo sapiens) (P06280 whole entry, looked up): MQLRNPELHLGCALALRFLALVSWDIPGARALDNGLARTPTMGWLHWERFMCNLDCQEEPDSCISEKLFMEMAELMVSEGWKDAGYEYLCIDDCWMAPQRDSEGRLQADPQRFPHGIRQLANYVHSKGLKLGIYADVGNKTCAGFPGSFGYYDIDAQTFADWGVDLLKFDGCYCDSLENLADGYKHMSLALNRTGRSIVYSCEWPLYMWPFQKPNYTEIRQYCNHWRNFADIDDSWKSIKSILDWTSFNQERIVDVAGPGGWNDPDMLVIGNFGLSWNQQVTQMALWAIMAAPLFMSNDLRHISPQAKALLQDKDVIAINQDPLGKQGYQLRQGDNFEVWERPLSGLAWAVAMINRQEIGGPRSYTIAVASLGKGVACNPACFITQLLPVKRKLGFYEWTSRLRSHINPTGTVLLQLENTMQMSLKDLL

As for `O=S1OCC2C(CO1)C1(Cl)C(Cl)=C(Cl)C2(Cl)C1(Cl)Cl` (stereo not drawn), the Potency result in assay [1] and in assay [7] was “inactive” throughout. For the same compound, the outcome in [2], in assay [3], in assay [4], in [5], in [6] and in assay [8] was inactive. The call in [13] was inactive. In addition, the max response was 1.46% in assay [9] and -13.5% (inactive) in assay [14]. The activity change % (negative = inhibition) in assay [10] was -1.54% (inactive). In assay [11], the Potency was 66.8 µM (active). Further, the activation in assay [12] was 1.74% (inactive).

Turning to `CC[C@@]1(c2ccc(N)cc2)CCC(=O)NC1=O`, the compound was classed as inactive in assay [15], in assay [17], in assay [18] and in [19]. Moreover, the Potency entry in [16] was “inactive”.

With `C[C@H](NC(C)(C)C)C(=O)c1cccc(Cl)c1`, the result in assay [15], in assay [17], in assay [18] and in assay [19] was inactive. In addition, the Potency result in assay [16] was “inactive”.

Consider `ClC1=C(Cl)C2(Cl)C3C(Cl)C=CC3C1(Cl)C2(Cl)Cl` (stereo not drawn), for which the Potency result in [1] and in assay [7] was “inactive” in each case. Further, the outcome in assay [2], in assay [3], in assay [4], in assay [5], in assay [6] and in [8] was inactive. Also, the outcome in assay [13] was inactive. The max response in [9] is -16.9%; in [14], -13.7% (inactive). Besides, the activity change % (negative = inhibition) in assay [10] is -18.9% (inactive). Further, the activation in assay [12] was 1.89% (inactive).

For the compound `ClC(Cl)=C(c1ccc(Cl)cc1)c1ccc(Cl)cc1`, the Potency entry in [1], in assay [20] and in assay [7] was “inactive” in each case. Also, the result in assay [2], in assay [3], in assay [4], in assay [5], in assay [6] and in [8] was inactive. Besides, the result in assay [13] was inactive. Further, the max response in assay [9] was -0.142% and -15.3%; in [14], -14.7% (inactive) and -6.72% (inactive) and -17.4% (inactive). In assay [10], the activity change % (negative = inhibition) was 0.649% (inactive) and 24.3% (inactive) and -8.25% (inactive). The Potency in assay [11] is 66.8 µM (active). In assay [12], the activation is 0.128% (inactive) and -1.11% (inactive) and 0.0255% (inactive).

On to `CCOCN(C(=O)CCl)c1c(C)cccc1CC`, for which the Potency was 25.1 µM (active) in assay [1]; 7.5 µM (active) and 7.7 µM (active) in assay [11]. For the same compound, the call in assay [2], in assay [3], in assay [4], in [5], in assay [6] and in assay [8] was inactive. Further, in assay [13], the compound was called inactive. Further, the Potency entry in assay [20] and in assay [7] was “inactive” in each case. Moreover, the activation in assay [12] is -2.07% (inactive) and -2.02% (inactive). Moreover, the max response in assay [14] is -18.2% (inactive) and -18.7% (inactive).

On to `C[N+]1(C)[C@@H]2CC[C@H]1CC(OC(=O)[C@@H](CO)c1ccccc1)C2` (stereo partly drawn), for which the call in assay [15], in [17], in assay [18] and in [19] was inactive. In addition, the Potency entry in assay [16] was “inactive”.

On to `CN1CC[C@]2(C)c3cc(O)ccc3N(C)[C@@H]12`, for which the compound was called inactive in [15], in assay [17], in [18] and in assay [19]. In addition, the Potency result in assay [16] was “inactive”.

As to `C[C@]12CC[C@H](O)C[C@@H]1CC[C@H]1[C@H]2CC[C@]2(C)C(=O)CC[C@@H]12`, the outcome in assay [15], in assay [17], in assay [18] and in assay [19] was inactive. Moreover, the Potency entry in [16] is “inactive”.

On to `CNC(=O)N(C)c1nnc(C(C)(C)C)s1`, for which the Potency entry in assay [20] and in assay [11] was “inactive” in each case. Moreover, the max response in assay [9] is -11.1%; in assay [14], -3.03% (inactive). For the same compound, the activity change % (negative = inhibition) in [10] is -7.26% (inactive). For the same compound, in assay [12], the activation was -0.0908% (inactive).

On to `CC(C)N(CC[C@@](C(N)=O)(c1ccccc1)c1ccccn1)C(C)C`, for which the compound was classed as inactive in assay [15], in [17], in assay [18] and in [19]. In addition, the Potency entry in [16] is “inactive”.

Regarding `c1ccc2c(c1)[nH]c1cnccc12`, the Potency entry in [20] and in [7] was “inactive” throughout.

For the compound `NC[C@H](O)c1ccc(O)cc1`, the outcome in assay [15], in assay [17], in assay [18] and in [19] was inactive. Besides, the Potency result in [16] was “inactive”.
